Measurements: the OligoGym collection

The sequences below were run against LRRC45 (assay: pooled miR-30 sensor sort-seq; sequence = guide strand). Conditions: shRNA.
Note: reference of the scale not given here.

Sequence	sensor-assay potency score (higher = more potent)
TGAACTTCCGCTCCAACTCGTC	-0.925
AATAGTCTCCATCAAGTCGAGG	-1.73
TTATCAATAGTCTCCATCAAGT	-1.42
TGACATGCTGGTCATCTCCTGC	-0.943
TTCAGCTCAGCTGACATGCTGG	-0.387
TAGACTCCCGCTCTGCAGCTTC	-0.306

The sequences below were run against LRRC8D in the same assay as above. Conditions: shRNA.

Sequence	sensor-assay potency score (higher = more potent)
TTGTAGCTCACATCTAAGCATC	-1.4
TTTTTGAGCAAATACACCCAGG	-0.941
TTTGTAAACATTCAGTAGCGGC	-0.948
TAGCTCACATCTAAGCATCTGA	0.32
TGATCTTCCACAACAAGCCCGC	-0.444
TAACATAACAACAGCTAGGTAA	-0.029
TTATCCAGGATTGTCATGCTGG	-0.286
TATAGATCAAGTCACTATCTTC	-0.519
TTAACATAACAACAGCTAGGTA	-0.589
TTATGAATGACTAACTTTGTAA	-0.367
TTAAGTACAACTCTCGAAGGTT	0.166
TAAGGTGCCGCAACTCTCGGAG	0.33

What follows are sequences tested against LSG1 in the same assay as above. Conditions: shRNA.

Sequence	sensor-assay potency score (higher = more potent)
TAATATTAAGTTTTTCAGCTAC	-0.362
TTTCGAGCATCTACTATCTGGA	-0.305
TTGAACTCTTACCAACATTAGG	-1.3
TGATTGTTGAACTCTTACCAAC	-1.62
TTGCTTTGTCTATCATCTCTGT	-0.0591
TTGTTGAACTCTTACCAACATT	-1.39
TGTGTCTCGTGAACCATCCCTT	0.477
TTGTGTGCAACCAGGAGTCAGT	-0.781
TTGATTGTTGAACTCTTACCAA	-0.2
TAGCTCCTTAAAGAGCTCCAGT	-1.06
TTCTGTTCCTCTTCTAGCCGGA	0.394
TTGTGTATCTGCCTCTTCTGTG	-0.396

Each sequence was assayed against LTA4H in the same assay as above. Conditions: shRNA.

Sequence	sensor-assay potency score (higher = more potent)
TAAACTTCATTCTTCCTTGTTC	0.185
TTTCACAGAAGGAGTGTCCTGA	0.561
TTTGTATCCAAAACCAGGCTGC	0.416
TTTTTCTATTGTAAGGTCCTTT	0.0919
TTGATGAGAAGAGAGATCCTTC	0.703
TTGGAGAGTGACTTGTCGCCTG	0.145
TTCATGTGCAATGACATTGGAG	-0.277
TTGATTGAGAACATCAACCTTA	0.904
TATATCTGTCAGATCAACCACA	0.143
TTTGACTTCTTGTCCATTGATC	-0.618
